Inconclusive results are not listed. Entries that show only a call come without a potency. A number with no mark means an inactive call. The source made the active and inactive calls. Calls come from the whole dose curve.
biological target: Acetylcholinesterase (Homo sapiens) (UniProt P22303); experiment: Acetylcholinesterase (AChE) small molecule antagonists: fluorescence cell-based qHTS assay (AID 1347398); conditions: SH-SY5Y cells; Potency: AChE activity; outcome: AChE activity; series mostly up to 115 µM; note: nearly all actives have a fitted effect of over 50% in size
Sequence (P22303 whole entry, looked up): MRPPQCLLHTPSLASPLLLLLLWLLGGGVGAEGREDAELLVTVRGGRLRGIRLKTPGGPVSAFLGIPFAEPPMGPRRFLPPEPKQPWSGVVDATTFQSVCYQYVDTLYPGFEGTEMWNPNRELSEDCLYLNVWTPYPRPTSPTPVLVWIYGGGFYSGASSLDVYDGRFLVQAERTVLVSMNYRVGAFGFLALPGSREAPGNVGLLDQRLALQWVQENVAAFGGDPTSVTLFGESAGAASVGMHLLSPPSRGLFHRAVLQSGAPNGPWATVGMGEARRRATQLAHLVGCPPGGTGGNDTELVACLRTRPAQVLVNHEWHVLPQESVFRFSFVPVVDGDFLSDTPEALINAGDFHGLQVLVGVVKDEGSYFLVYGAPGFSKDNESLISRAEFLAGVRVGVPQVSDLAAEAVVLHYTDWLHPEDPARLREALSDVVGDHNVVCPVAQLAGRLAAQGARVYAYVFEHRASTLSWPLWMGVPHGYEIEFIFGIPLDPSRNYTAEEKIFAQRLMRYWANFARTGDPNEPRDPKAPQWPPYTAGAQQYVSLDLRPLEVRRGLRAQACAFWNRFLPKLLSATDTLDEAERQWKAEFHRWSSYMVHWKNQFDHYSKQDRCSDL
Procedure, shortened: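 SH-SY5Y, 2,000 cells/well, attached overnight; cmpd 30 min 37 C; acetylthiocholine/Thiolite Green cocktail 40 min RT; fluorescence Ex/Em 490/520 nm.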

Structure (SMILES)	Potency	activity change, negative = inhibition
O=C(O)Cc1cccc2ccccc12	inactive	
Cc1cc(C2(c3cc(C)c(O)cc3C)OS(=O)(=O)c3ccccc32)c(C)cc1O	inactive	
CCOC(=O)Cn1c(=O)sc2cccc(Cl)c21	inactive	
O=C(O)c1ccc(Cl)c(Cl)c1	inactive	
C=Cc1c(C)c2cc3[nH]c(cc4nc(cc5nc(cc1[nH]2)C(C)=C5CCC(=O)O)C(CCC(=O)O)=C4C)c(C)c3C=C	inactive	
CCOc1ccc(NC(=O)CC(C)O)cc1 (centres undefined)	inactive	
CCCCOCC(C)O (centres undefined)	inactive	
Cc1c(C(=O)c2c[nH]n(C)c2=O)ccc(S(C)(=O)=O)c1C1=NOCC1	inactive	
CCCCCCCCCCCCCCCCC	inactive	
CC1(C)S[C@@H]2[C@H](NC(=O)C(C(=O)O)c3ccccc3)C(=O)N2[C@H]1C(=O)O (some centres undefined)	inactive	
Cn1ccnc1	inactive	
CCOCCn1c(C2CCN(CCc3ccc(C(C)(C)C(=O)O)cc3)CC2)nc2ccccc21	inactive	
Cc1cc2nc(N)sc2cc1C	inactive	
NC(N)=NCCN1CCCCCCC1		3.67% [at 0.439 µM]
CC1=C(Br)C(=O)C(Br)=C/C1=C(/c1ccccc1S(=O)(=O)O)c1cc(Br)c(O)c(Br)c1C	inactive	
O=C(NCC1CN(c2ccc(N3CCOCC3=O)cc2)C(=O)O1)c1ccc(Cl)s1 (centres undefined)	inactive	
CC(C)(Oc1ccc(Cl)cc1)C(=O)OCCCOC(=O)C(C)(C)Oc1ccc(Cl)cc1	inactive	
CN(C)C(=O)Nc1ccc(Cl)c(Cl)c1	inactive	
CCCCCCCCCCCCN1CCCC1=O	inactive	
